Screening results as filed in PubChem.
Most compounds without a hit are left out; they make up all but 7% or so of the library.
PI5P4Ka inh: inhibitors of human PI5P4K alpha. AID 652105. 1.2% of 330,000 active. max response, %. PI5P4Kalpha enzyme, ADP-Glo luminescence, 60 min; active compounds read low; active = max response of -50% or lower; inconclusive = between -30% and -50%; inactive = -30% or higher; also: value at the top dose of about 77 µM; % is scaled to controls: 0 for no effect and ±100 for the full control effect
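Human PI5P4Kalpha with substrate in 0.038 M HEPES pH 7.4, 0.28 mM EGTA, 0.1% CHAPS, 5% DMSO; reaction started with 5 microM ATP (final), 60 min at room temperature. ADP formed read by ADP-Glo luminescence.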
JMJD2A Tudor inh: inhibitors of human JMJD2A Tudor domain; O75164; AlphaScreen JMJD2A-Tudor / H3K4me3 peptide binding; Potency, µM (series often up to 114 µM), for inactives: at the top dose activity change, negative = inhibition, most hits filed as inhibitors; 4.4% of 390,000 active; AID 504339; also: potency is read from the fitted curve at half-maximal effect; % is scaled to controls: 0 for no effect and ±100 for the full control effect; nearly all actives have a fitted effect of over 50% in size
PLK1 PBD block: PLK1 (human) polo-box domain binding inhibition; P53350; Plk1 PBD binding of FITC phosphopeptide, fluorescence polarization; Potency, µM, for inactives: max response, negative = inhibition, actives largely listed as inhibitors; 2.8% of 360,000 active; AID 720504; also: potency is read from the fitted curve at half-maximal effect; series mostly up to about 57 µM; % is scaled to controls: 0 for no effect and ±100 for the full control effect; nearly all actives have a fitted effect of over 65% in size
HP1b chromo inh: HP1-beta chromodomain-methylated histone interaction inhibition; Potency, µM (titrated, usually from 114 µM), for inactives: at the highest dose activity change, negative = inhibition, actives largely listed as inhibitors; AID 540317; AlphaScreen HP1-beta / biotin-H3K9me3 peptide binding; P83916; 0.56% of 390,000 active; also: potency is read from the fitted curve at half-maximal effect; nearly all actives have a fitted effect of over 70% in size
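Compound inhibition of the preformed complex between 50 nM HP1-beta and 50 nM biotinylated H3K9me3 peptide was read by AlphaScreen. Buffer was PBS pH 7.4 with 0.01% Tween-20. Incubations ran 30 min at room temperature, with 10 ug/mL donor/acceptor beads.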
GCN5L2 inh: GCN5L2 (KAT2A) acetyltransferase inhibition; Q92830; GCN5L2 HAT assay, ThioGlo1 CoA-SH fluorescence; Potency, µM (series often up to 58.9 µM), inactives show at the top dose activity change, negative = inhibition, most hits filed as inhibitors; 0.21% of 390,000 active; AID 504327; also: potency is read from the fitted curve at half-maximal effect; % is scaled to controls: 0 for no effect and ±100 for the full control effect
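Preincubate 20nM GCN5L2 with compound 15 min, RT → add 50uM ThioGlo1 + 75uM H3(1-25) + 70uM acetyl-CoA → read fluorescence 0 and 20 min. Primary qHTS; fluorescent artifacts likely.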
BAZ2B inh: BAZ2B (human) inhibition; AlphaScreen BAZ2B-H3K14Ac peptide displacement; Potency, µM (top dose mostly 114 µM), without a hit: top-dose activity change, negative = inhibition, usual class: inhibitors; 4.4% of 360,000 active; AID 504333; also: potency is read from the fitted curve at half-maximal effect; % is scaled to controls: 0 for no effect and ±100 for the full control effect; nearly all actives have a fitted effect of over 60% in size
Target sequence (Q9UIF8 whole entry, looked up): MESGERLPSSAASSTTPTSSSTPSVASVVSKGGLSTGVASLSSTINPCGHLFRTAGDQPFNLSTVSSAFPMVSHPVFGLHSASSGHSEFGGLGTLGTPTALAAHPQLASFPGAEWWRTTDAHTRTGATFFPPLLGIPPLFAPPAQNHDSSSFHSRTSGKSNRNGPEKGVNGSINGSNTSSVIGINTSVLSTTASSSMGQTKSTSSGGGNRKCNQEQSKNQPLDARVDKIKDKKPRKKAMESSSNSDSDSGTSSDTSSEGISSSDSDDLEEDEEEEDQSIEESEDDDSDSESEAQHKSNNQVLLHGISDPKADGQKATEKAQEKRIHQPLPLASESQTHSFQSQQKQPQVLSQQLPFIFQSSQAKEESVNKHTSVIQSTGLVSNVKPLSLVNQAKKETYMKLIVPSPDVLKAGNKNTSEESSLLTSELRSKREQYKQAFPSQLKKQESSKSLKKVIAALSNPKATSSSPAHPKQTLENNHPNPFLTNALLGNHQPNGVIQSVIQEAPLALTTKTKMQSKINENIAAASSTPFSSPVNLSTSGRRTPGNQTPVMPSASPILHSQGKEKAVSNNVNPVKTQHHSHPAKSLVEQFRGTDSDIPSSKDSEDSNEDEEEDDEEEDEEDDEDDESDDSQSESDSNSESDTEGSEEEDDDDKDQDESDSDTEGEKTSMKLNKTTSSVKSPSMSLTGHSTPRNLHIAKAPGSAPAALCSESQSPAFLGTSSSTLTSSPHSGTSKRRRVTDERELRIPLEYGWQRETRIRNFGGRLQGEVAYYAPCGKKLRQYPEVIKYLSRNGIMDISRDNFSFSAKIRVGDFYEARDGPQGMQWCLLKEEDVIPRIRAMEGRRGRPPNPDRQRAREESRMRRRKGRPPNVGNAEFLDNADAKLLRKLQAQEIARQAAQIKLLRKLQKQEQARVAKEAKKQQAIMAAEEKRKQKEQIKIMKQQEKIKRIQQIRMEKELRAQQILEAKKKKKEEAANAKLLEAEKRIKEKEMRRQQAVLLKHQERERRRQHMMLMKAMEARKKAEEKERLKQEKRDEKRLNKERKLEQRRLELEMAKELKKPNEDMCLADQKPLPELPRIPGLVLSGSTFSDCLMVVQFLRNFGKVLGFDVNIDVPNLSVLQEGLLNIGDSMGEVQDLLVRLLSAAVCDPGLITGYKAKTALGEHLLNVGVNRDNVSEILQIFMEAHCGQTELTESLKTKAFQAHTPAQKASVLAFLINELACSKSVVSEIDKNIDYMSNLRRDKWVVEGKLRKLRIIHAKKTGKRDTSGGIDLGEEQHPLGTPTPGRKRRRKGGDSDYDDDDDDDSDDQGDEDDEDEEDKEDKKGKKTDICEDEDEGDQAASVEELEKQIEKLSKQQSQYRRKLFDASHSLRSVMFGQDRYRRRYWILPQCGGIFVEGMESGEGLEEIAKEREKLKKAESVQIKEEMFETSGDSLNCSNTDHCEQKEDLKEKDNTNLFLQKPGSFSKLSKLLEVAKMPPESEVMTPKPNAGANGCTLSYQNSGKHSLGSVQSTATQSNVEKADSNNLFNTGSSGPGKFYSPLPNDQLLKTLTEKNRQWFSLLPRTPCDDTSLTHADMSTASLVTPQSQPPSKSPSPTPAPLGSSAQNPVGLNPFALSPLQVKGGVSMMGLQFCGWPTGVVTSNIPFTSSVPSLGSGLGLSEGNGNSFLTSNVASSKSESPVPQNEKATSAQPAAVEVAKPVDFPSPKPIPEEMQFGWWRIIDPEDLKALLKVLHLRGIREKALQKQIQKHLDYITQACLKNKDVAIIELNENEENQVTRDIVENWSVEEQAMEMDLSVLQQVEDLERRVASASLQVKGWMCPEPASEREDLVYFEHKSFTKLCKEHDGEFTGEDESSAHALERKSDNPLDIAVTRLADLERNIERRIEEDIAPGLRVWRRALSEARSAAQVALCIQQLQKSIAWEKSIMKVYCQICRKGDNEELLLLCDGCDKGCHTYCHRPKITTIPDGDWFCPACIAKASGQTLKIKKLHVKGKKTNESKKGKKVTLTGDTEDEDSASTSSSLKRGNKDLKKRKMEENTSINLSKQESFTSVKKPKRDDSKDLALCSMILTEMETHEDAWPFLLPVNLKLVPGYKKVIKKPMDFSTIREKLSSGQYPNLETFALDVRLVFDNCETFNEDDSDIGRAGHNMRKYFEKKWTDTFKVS
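BAZ2B 50 nM plus b-H3(5-23)K14Ac 50 nM, PBS pH 7.4/0.01% Tween-20, 30 min RT; compound added (max 110 uM), 30 min RT; streptavidin donor/Ni-chelate acceptor beads 10 ug/mL final, 20 min dark; AlphaScreen read.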
* = called active by the depositor; [ ] = another dose, or the depositor's remark. Unless noted, calls follow the shape of the dose curve; as a rule, active = well fitted curve in the direction sought with a large enough effect; inconclusive = small, poorly fitted or top-dose-only effect, or another doubt; inactive = no such curve, though single readings can be large; an effect the other way counts as inactive or inconclusive.

`CN1CCN(C(=S)c2ccc(N(C)C)cc2)CC1` gave JMJD2A Tudor inh -18.2%, PLK1 PBD block 10µM*, HP1b chromo inh inconclusive, GCN5L2 inh -14.0% and BAZ2B inh 0.9%.
O=c1c(Cl)c(NCC2CCCO2)cnn1C12CC3CC(CC(C3)C1)C2 (stereo not drawn) was read as PI5P4Ka inh 1.0, JMJD2A Tudor inh -18.2%, PLK1 PBD block -12.5%, HP1b chromo inh 20.2%, GCN5L2 inh -0.8% and BAZ2B inh -13.4%.
Screening CCn1c(=O)c([N+](=O)[O-])c(NCCCn2ccnc2)c2ccccc21 returned PI5P4Ka inh 0.7, JMJD2A Tudor inh -8.7%, PLK1 PBD block -3.8%, HP1b chromo inh 9.2%, GCN5L2 inh -0.3% and BAZ2B inh -18.5%.
COc1ccc(Nc2nc(N)nc(CN3CCc4ccccc4C3)n2)cc1 was read as PI5P4Ka inh -3.5, JMJD2A Tudor inh inconclusive, PLK1 PBD block inconclusive, HP1b chromo inh 16.0%, GCN5L2 inh -5.1% and BAZ2B inh 50.1µM*.
For C=CC(=O)N1C/C(=C/c2ccc(F)cc2)C(=O)/C(=C\c2ccc(F)cc2)C1 the results were PI5P4Ka inh -21.5, JMJD2A Tudor inh 17.8µM*, PLK1 PBD block inconclusive and HP1b chromo inh inconclusive.
COc1ccc(NC(=O)C2CCN(C(=O)c3ccc(OC)cc3)CC2)cc1 was read as PI5P4Ka inh inconclusive, JMJD2A Tudor inh -23.7%[11.4 µM], PLK1 PBD block 5.97µM*, HP1b chromo inh inconclusive, GCN5L2 inh -17.4% and BAZ2B inh 24.9%.
COc1ccc(CN(CCCN)c2ccc(Br)cn2)cc1 was read as JMJD2A Tudor inh -25.2% and HP1b chromo inh -1.3%.
Screening COCCOC(=O)/C(=C/c1ccc(OC(=O)c2ccccc2)cc1)C(C)=O returned PI5P4Ka inh 0.5, JMJD2A Tudor inh -6.4%, PLK1 PBD block 21.2µM*, HP1b chromo inh 36.3%, GCN5L2 inh -0.7% and BAZ2B inh -1.8%.
Cc1cc(C)c2c(CC(=O)N(Cc3ccccc3)C3CCS(=O)(=O)C3)coc2c1 (stereo not drawn) was read as JMJD2A Tudor inh -21.9%, HP1b chromo inh 28.0%, GCN5L2 inh -2.4% and BAZ2B inh -22.3%.
Screening N#Cc1c(=O)c2nc(NCc3ccccc3)ncc2n2ccccc12 returned PI5P4Ka inh -29.3, JMJD2A Tudor inh 50.1µM*, PLK1 PBD block -2.1%, HP1b chromo inh 43.0%, GCN5L2 inh -5.5% and BAZ2B inh inconclusive.
O=C(N/N=C/C=C/c1ccco1)c1cccc([N+](=O)[O-])c1 was read as PI5P4Ka inh -18.3, JMJD2A Tudor inh -17.0%, PLK1 PBD block -4.6%, HP1b chromo inh 35.9%, GCN5L2 inh -1.1% and BAZ2B inh -7.8%.
Screening CCCCCCSc1cc(-c2nc3cnccn3c2NCCCC)ccc1OC returned PI5P4Ka inh -1.5, JMJD2A Tudor inh inconclusive, PLK1 PBD block 7.0%, HP1b chromo inh 74.0% and GCN5L2 inh inconclusive.
Screening O=C(c1ccco1)N1CCN(Cc2nnnn2CC2CCCO2)CC1 (stereo not drawn) returned PI5P4Ka inh -19.4, JMJD2A Tudor inh 28.2µM*, PLK1 PBD block 11.9µM*, HP1b chromo inh 40.1%, GCN5L2 inh 6.4% and BAZ2B inh -30.3%.
Screening CCOC(=O)c1c(NC(=O)c2cc(-c3cccc(O)c3)on2)sc(C(C)=O)c1C returned PI5P4Ka inh -26.1, JMJD2A Tudor inh -35.2%, PLK1 PBD block -11.5%, HP1b chromo inh 64.4%, GCN5L2 inh -6.2% and BAZ2B inh inconclusive.
For Cc1ccc(-c2cn3cccnc3n2)cc1 the results were PI5P4Ka inh 1.7, JMJD2A Tudor inh -10.7%, PLK1 PBD block -3.6%, HP1b chromo inh 9.5%, GCN5L2 inh -25.5% and BAZ2B inh 9.1%.
`COc1cc(/C=C/C(=O)OCC(=O)Nc2ccc3c(c2)OCCO3)ccc1O` gave PI5P4Ka inh -10.6, JMJD2A Tudor inh -23.4%, PLK1 PBD block -21.5%, HP1b chromo inh -2.3%, GCN5L2 inh -8.3% and BAZ2B inh -22.6%.
CC(=O)Nc1ccc(N2Cc3ccccc3C2)cc1 was read as PI5P4Ka inh -0.9, JMJD2A Tudor inh -32.7%, PLK1 PBD block -28.7%, HP1b chromo inh 5.5%, GCN5L2 inh -6.8% and BAZ2B inh 79.4µM*.
CCN(CC)S(=O)(=O)c1cc(NC(=O)c2ccc3c(c2)NC(=O)C(C)S3)ccc1C (stereo not drawn) was read as PI5P4Ka inh inconclusive, JMJD2A Tudor inh -30.1%, PLK1 PBD block 8.44µM*, HP1b chromo inh inconclusive, GCN5L2 inh -14.9% and BAZ2B inh -2.2%.
`CSc1nc(-c2ccccc2)nc2c1COC(C)(C)C2` gave PI5P4Ka inh 8.1, JMJD2A Tudor inh inconclusive, PLK1 PBD block 29.9µM*, HP1b chromo inh 65.5%, GCN5L2 inh -5.8% and BAZ2B inh 50.9%.
CN(CC(=O)Nc1ccccc1C(F)(F)F)C(=O)CSc1nc(N)cc(N)n1 was read as PI5P4Ka inh 4.8, JMJD2A Tudor inh 1.4%, PLK1 PBD block inconclusive, HP1b chromo inh 48.7%, GCN5L2 inh 2.7% and BAZ2B inh 3.5%.
For Cc1ccc(-c2nc3sc(CCNC(=O)c4ccc(Br)o4)c(C)n3n2)cc1 the results were JMJD2A Tudor inh -21.4%, HP1b chromo inh -19.7%, GCN5L2 inh -2.8% and BAZ2B inh inconclusive.
Screening O=C(O)Cc1cccc(OCCCN(Cc2cccc(C(F)(F)F)c2Cl)CC(c2ccccc2)c2ccccc2)c1 returned GCN5L2 inh 11.2µM*.
`Cc1[nH]n(-c2ccccc2)c(=S)c1C=Nc1ccc([N+](=O)[O-])cc1` gave PI5P4Ka inh -79.2*, JMJD2A Tudor inh 1.78µM*, PLK1 PBD block 2.67µM*, HP1b chromo inh inconclusive, GCN5L2 inh 7.94µM* and BAZ2B inh 10µM*.
For CCc1nc2ccccc2c(C(=O)OCC(=O)N(CCOC)c2c(N)n(Cc3ccccc3)c(=O)[nH]c2=O)c1C the results were PI5P4Ka inh 4.1, JMJD2A Tudor inh -15.2%, PLK1 PBD block -3.9%, HP1b chromo inh 18.4%, GCN5L2 inh 3.8% and BAZ2B inh -24.0%.
CCNc1ccc2noc3c2c1C(=O)c1ccccc1-3 was read as JMJD2A Tudor inh inconclusive, PLK1 PBD block 1.06µM*, HP1b chromo inh inconclusive, GCN5L2 inh -8.2% and BAZ2B inh 31.6µM*.
For CCCCNCCCOc1cccc(Cl)c1 the results were JMJD2A Tudor inh -5.8%, PLK1 PBD block -10.9%, HP1b chromo inh 18.1%, GCN5L2 inh -1.6% and BAZ2B inh 6.2%.
